From PubChem BioAssay
USP30 inh = inhibitors of human USP30 deubiquitinase; AID 1645860, 2021; actives 5.3% (n = 47,000); inhibition, % at 25 µM; purified USP30, Ub-rhodamine cleavage fluorescence
Target sequence (Q70CQ3 whole entry, looked up): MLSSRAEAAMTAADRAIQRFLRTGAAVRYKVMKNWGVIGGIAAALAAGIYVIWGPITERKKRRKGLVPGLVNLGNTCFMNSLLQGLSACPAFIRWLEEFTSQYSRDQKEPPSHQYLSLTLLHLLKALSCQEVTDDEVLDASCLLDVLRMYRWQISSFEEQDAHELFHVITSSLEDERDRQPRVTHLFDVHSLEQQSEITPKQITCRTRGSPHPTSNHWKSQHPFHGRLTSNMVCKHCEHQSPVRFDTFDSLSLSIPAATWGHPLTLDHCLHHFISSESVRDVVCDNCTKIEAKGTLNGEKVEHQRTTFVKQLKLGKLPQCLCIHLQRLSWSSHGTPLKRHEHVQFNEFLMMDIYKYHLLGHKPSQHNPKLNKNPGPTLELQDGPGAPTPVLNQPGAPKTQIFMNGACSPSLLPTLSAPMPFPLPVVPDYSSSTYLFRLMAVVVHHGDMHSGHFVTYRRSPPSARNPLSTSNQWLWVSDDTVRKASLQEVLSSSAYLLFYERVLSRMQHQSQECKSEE
USP8 inh = inhibitors of human USP8 deubiquitinase; inhibition, % at 20 µM; actives 4.2% (n = 47,000); Ubiquitin carboxyl-terminal hydrolase 8 (Homo sapiens), P40818; purified USP8, Ub-rhodamine cleavage fluorescence, 30 min
USP7 block = inhibitors of human USP7 deubiquitinase; Ubiquitin carboxyl-terminal hydrolase 7 (Homo sapiens), Q93009; purified USP7, Ub-rhodamine cleavage fluorescence; inhibition, % at 20 µM; actives 0.3% (n = 47,000); AID 1645854, 2021
UCHL1 block = inhibitors of human UCHL1 deubiquitinase; Ubiquitin carboxyl-terminal hydrolase isozyme L1 (Homo sapiens), P09936; purified UCHL1, Ub-rhodamine cleavage fluorescence; inhibition, % at 20 µM; actives 0.2% (n = 47,000); AID 1645859, 2021
USP10 block = inhibitors of human USP10 deubiquitinase. actives 1.1% (n = 47,000). inhibition, % at 20 µM. purified USP10, Ub-rhodamine fluorescence, 60 min. AID 1645856, 2021
USP17 block = inhibitors of human USP17 deubiquitinase; inhibition, % at 50 µM; AID 1645855, 2021; purified USP17, Ub-rhodamine cleavage fluorescence, 3 h; actives 6.5% (n = 47,000); Ubiquitin carboxyl-terminal hydrolase 17-like protein 5 (Homo sapiens), A8MUK1
The depositor's hits bear a star. Rows were chosen to be rich in hits. Some 13% of all compounds tested hit in one or more screens of this group. No stated cut-off is given here; in the data, active means inhibition above about 30%; inactive means the rest.

Results for O=C1CCC(=O)NCCCCCN(O)C(=O)CCC(=O)NCCCCCN(O)C(=O)CCC(=O)NCCCCCN1 ?
USP30 inh: 44.3*; USP8 inh: 9.1; USP7 block: -8.2; UCHL1 block: 5.2; USP10 block: 0.0; USP17 block: 13.0

What do the screens show for `Cc1sc(-c2ccccn2)nc1OC(=O)c1cccc(Cl)c1Cl`?
USP30 inh: 81.9*; USP8 inh: -224.6; USP7 block: -129.8; UCHL1 block: -0.5; USP10 block: -3.5; USP17 block: 76.8*

What do the screens show for `Cc1cnc(NC(=O)CNC(=O)c2ccccc2F)s1`?
USP30 inh: 11.9; USP8 inh: -5.5; USP7 block: 1.6; UCHL1 block: 0.9; USP10 block: -1.7; USP17 block: -10.7

What do the screens show for `CCC(C)c1ccc(O[C@@H]2O[C@@H]3COC(c4ccccc4)O[C@H]3[C@H](O)[C@H]2NC(C)=O)cc1` (some centres not stated)?
USP30 inh: 81.5*; USP8 inh: 21.9; USP7 block: 6.8; UCHL1 block: 4.1; USP10 block: 9.8; USP17 block: 40.4*

What do the screens show for `O=C(COc1cccc(F)c1)NC(Cc1ccccc1)c1nc2ccccc2[nH]1` (configuration not stated)?
USP30 inh: 10.8; USP8 inh: 73.0*; USP7 block: -0.4; UCHL1 block: 2.8; USP10 block: -2.6; USP17 block: 45.6*

How did O=C(CCc1nnc2n(Cc3ccccc3)c(=O)c3ccccc3n12)NCC1CCCO1 (configuration not stated) do in these assays?
USP30 inh: 30.5*; USP8 inh: 0.6; USP7 block: -5.6; UCHL1 block: 0.3; USP10 block: -1.0; USP17 block: 10.6

How did Cc1cnnn1-c1ccc(C(=O)Nc2cc(Cl)ccc2Cl)cc1 do in these assays?
USP30 inh: 23.7; USP8 inh: 0.3; USP7 block: 3.3; UCHL1 block: 4.7; USP10 block: 0.1; USP17 block: 68.1*

Results for Cc1cc(C)cc(NS(=O)(=O)C2CCS(=O)(=O)C2)c1 (configuration not stated) ?
USP30 inh: -5.9; USP8 inh: 8.3; USP7 block: -0.3; UCHL1 block: -2.2; USP10 block: -1.9; USP17 block: -2.8

What do the screens show for `COc1ccc(CNC(=O)COc2ccccc2-c2nnc(-c3ccccc3)o2)c(OC)c1`?
USP30 inh: -0.4; USP8 inh: 5.4; USP7 block: 5.8; UCHL1 block: 4.4; USP10 block: 3.3; USP17 block: -1.2

Results for CCCN(CCC)C(=O)Cn1c(=O)n(Cc2ccc(C(=O)NCc3ccco3)cc2)c(=O)c2ccccc21 ?
USP30 inh: 0.0; USP8 inh: 20.3; USP7 block: -3.2; UCHL1 block: 4.5; USP10 block: 8.0; USP17 block: 1.8

How did CCN1CCC2(CN(C(C)=O)CC23CCN(C(=O)NCc2cccc(OC)c2)CC3)C1=O (configuration not stated) do in these assays?
USP30 inh: 22.0; USP8 inh: -3.5; USP7 block: 5.3; UCHL1 block: 3.6; USP10 block: -6.6; USP17 block: 1.8

What do the screens show for `CCOc1ccc(N(C)S(=O)(=O)c2ccc(C)c(C(=O)OCC(=O)N(Cc3ccccc3)C(C)(C)C)c2)cc1`?
USP30 inh: -17.9; USP8 inh: -7.7; USP7 block: 4.6; UCHL1 block: 0.7; USP10 block: 1.4; USP17 block: -5.4

What do the screens show for `Fc1ccc(CN2CCCC(c3cnc(Nc4cnccn4)cn3)C2)nc1` (configuration not stated)?
USP30 inh: -54.1; USP8 inh: -32.2; USP7 block: -3.2; UCHL1 block: -7.6; USP10 block: -12.0; USP17 block: -20.2

Results for O=C1CC(c2ccccc2)n2nc(NC(=O)c3ccccc3F)nc2N1 (configuration not stated) ?
USP30 inh: 0.1; USP8 inh: 44.1*; USP7 block: 0.5; UCHL1 block: -1.3; USP10 block: 0.4; USP17 block: -0.6

Results for Cc1[nH]ncc1-c1cnc(CC2CCCN(C(=O)C(C)(C)C)C2)cn1 (configuration not stated) ?
USP30 inh: -24.8; USP8 inh: -46.2; USP7 block: -2.1; UCHL1 block: -2.9; USP10 block: -0.3; USP17 block: -15.7

Results for CCOc1ccccc1NC(=O)CCn1cnc2ccccc2c1=O ?
USP30 inh: 10.1; USP8 inh: -109.5; USP7 block: 4.7; UCHL1 block: 2.6; USP10 block: 2.9; USP17 block: -25.8
